# Compounds with a hit are over-represented: about 4.1% of the library has one in this group of screens.
# DAX1 inh-1: DAX1 (NR0B1) inhibition, primary screen | actives 1.1% (n = 370,000) | inhibition, % at 6.8 µM | AID 652010 | HEK293T StAR-luciferase reporter, SF-1/DAX-1 repression relief;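 active = inhibition above the mean over all tested compounds plus 3 SD, cut at about 3.6% in these data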;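 also: 0% = DAX-1 cells with DMSO and 100% = cells lacking DAX-1 with DMSO; higher inhibition means more luminescence from relief of DAX-1 repression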
# DAX1 inh-2: inhibits human nuclear receptor DAX1 | HEK293 Gal4-DAX1 luciferase reporter, luminescence | inhibition, % at 6.75 µM | actives 0.99% (n = 340,000) | AID 504766;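 active = inhibition above the mean over all tested compounds plus 3 SD, cut at about 4.2% in these data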;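 also: 0% = DAX1-transfected cells with DMSO and 100% = empty-vector control cells with DMSO; inhibition shows as a rise in luminescence from relieved DAX1 repression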
# hgDAF-12 ag: activates the H. glycines DAF-12 receptor ligand-binding domain; HEK293 GAL4-hgDAF12 UAS-luciferase reporter, agonist luminescence; normalized to butyrate control; activation, % at 6.8 µM; actives 1.8% (n = 370,000); AID 687014;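 active = activation above a cutoff set at the mean of all screened compounds plus 3 SD, cut at about 10% in these data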;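 also: 0% = DMSO wells and 100% = sodium butyrate wells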
# ssDAF12 agonist: S. stercoralis DAF-12 activation, primary screen. actives 1% (n = 370,000). activation, % at 6.8 µM. AID 652126. HEK293 ssDAF-12/GRIP1 lit1-tk-luc reporter, luminescence; % of 3 µM dafachronic acid response;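 active = activation above the mean over all tested compounds plus 3 SD, cut at about 0.9% in these data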;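 also: 0% = DMSO-only wells and 100% = 3 µM delta7-dafachronic acid wells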
# hcDAF-12 act: H. contortus DAF-12 activation, primary screen; activation, % at 6.8 µM; AID 652067; HEK293 hcDAF-12 lit1-tk-luc reporter, luminescence; 0% DMSO, 100% Δ7-dafachronic acid; actives 1.4% (n = 370,000);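 active = activation above the mean of all tested compounds plus 3 SD, cut at about 5.5% in these data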;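 also: 100% = response to 3 µM Δ7-dafachronic acid high control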
# LXRb hcDAF ctr: activates human LXR-beta, counter-screen for hcDAF-12 agonists. activation, % at 6.8 µM. HEK293 Gal4-LXR tk-luc reporter, luminescence, 24 h; normalized: DMSO 0%, positive control 100%. shares compounds with hcDAF-12 act. AID 743027. 3,400 tested, under 10 active;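 active = mean percent activation of the reporter above a cutoff set as the average over tested compounds plus their standard deviation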
# Target sequence (P55055 whole entry, looked up, the tested form may be a part): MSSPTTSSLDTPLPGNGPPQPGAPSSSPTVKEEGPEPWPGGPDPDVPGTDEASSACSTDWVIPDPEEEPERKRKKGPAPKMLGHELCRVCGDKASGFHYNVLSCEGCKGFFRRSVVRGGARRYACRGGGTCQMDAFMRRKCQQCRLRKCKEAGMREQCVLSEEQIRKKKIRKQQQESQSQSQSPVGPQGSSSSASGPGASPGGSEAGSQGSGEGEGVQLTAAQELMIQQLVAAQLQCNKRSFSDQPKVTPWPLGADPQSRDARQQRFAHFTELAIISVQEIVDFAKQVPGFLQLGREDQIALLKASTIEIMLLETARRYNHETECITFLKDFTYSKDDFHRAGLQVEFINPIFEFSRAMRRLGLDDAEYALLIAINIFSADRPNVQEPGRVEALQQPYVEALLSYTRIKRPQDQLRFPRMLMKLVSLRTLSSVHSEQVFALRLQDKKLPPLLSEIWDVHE
# hcDAF12 conf: hcDAF-12 agonism, confirmation assay; actives 61% (n = 3,400); shares compounds with hcDAF-12 act; HEK293 hcDAF-12 lit1-tk-luc reporter, luminescence; % of Δ7-dafachronic acid response; activation, % at 6.8 µM;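 active = mean activation across triplicate tests above the threshold derived from the earlier primary screen, cut at about 5.5% in these data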;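 also: 0% = DMSO only wells and 100% = 3 µM Δ7-dafachronic acid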
# Active calls of the source: *; . = no result shown.
SMILES,DAX1 inh-1,DAX1 inh-2,hgDAF-12 ag,ssDAF12 agonist,hcDAF-12 act,LXRb hcDAF ctr,hcDAF12 conf
COC(=O)c1cc(S(=O)(=O)N2CCN(c3ccccc3Cl)CC2)cn1C,-2,.,0,-1,-2,.,.
O=C(C1CCCN1S(=O)(=O)c1ccc(Cl)s1)N1CCN(c2ccccc2)CC1 (stereo unspecified),0,.,2,-1,-4,.,.
O=C(N/N=C/c1c(Cl)[nH]c2ccccc12)c1ccc2c(c1)OCCO2,0,.,8,1.3*,9.1*,0,9.1*
c1ccc2c(Cn3ccnc3)c[nH]c2c1,0,0,3,0,8.0*,0,2
CC(=O)Nc1nc2ccc(NC(=O)c3ccco3)cc2s1,1,0,4,-1,1,.,.
Cc1ccc(-c2cc(C(=O)Nc3ccncc3)c3ccccc3n2)cc1,0,0,2,-1,0,.,.
CN(C)c1cccc(NC(=O)c2ccco2)c1,0,0,0,-1,6.7*,0,5
N#CCC[C@H]1CC[C@]2(CCCN(C(=O)c3ccco3)C2)O1,0,.,0,-1,-2,.,.
CCn1cc(Br)c(C(=O)NN)n1,3,2,8,0,6.7*,0,2
CC(C)CCN1CCN(Cc2cc3ccccc3[nH]2)CC1CCO (stereo unspecified),0,0,0,0,6.9*,0,7.0*
Oc1ccc(CNc2ccc(C(F)(F)F)cc2F)c2cccnc12,.,.,4,0,4,.,.
Cc1c(C(=O)OCC(=O)Nc2ccc(N3CCOCC3)cc2)oc2ccccc12,0,0,-1,-1,1,.,.
O=C(CCn1nnc2ccccc21)N1CCN(c2ccccc2F)CC1,2,.,11*,0,8.8*,0,5
CC1CCCCN1C(=O)COC(=O)c1ccc(N2CCCC2=O)cc1 (stereo unspecified),-1,0,-1,-1,-1,.,.
Oc1c(C=Nc2ccc(Cl)cn2)sc2ccccc12,0,1,8,-1,3,.,.
Cc1ccc2nc(-c3ccc(Cl)cc3)c(Cc3cccc(F)c3)n2c1,3,.,8,0,0,.,.
Cc1cccc(C2c3[nH]c4ccccc4c3CCN2C(=O)CN2CCOC2=O)n1 (stereo unspecified),-1,0,-2,0,7.0*,0,6.1*
CC(=O)Nc1nc(-c2ccc(Cl)cc2)nc(C)c1C(C)=O,0,3,3,4.1*,6.6*,0,4
COc1ccc2c(c1)C[C@@H]1CC(C)(C)CN1S2(=O)=O,.,.,1,-1,-1,.,.
Cc1ccc(Nc2nnc(SCC3CCCCO3)s2)cc1 (stereo unspecified),0,0,4,0,4,.,.
C=C1CSc2nc(=O)c3c4c(sc3n21)CCCC4,0,-1,2,-1,7.0*,0,1
COc1ccc(CNC2CCC23CCCCC3)cc1OC (stereo unspecified),.,.,-1,-2,-2,.,.
CN(C)c1ccc(-c2cc3ccccc3c(=O)o2)cc1,3,2,20*,1.7*,9.5*,2,16*
Cc1ccc(CC(=O)c2ccc(Cl)cc2)cc1,0,1,1,-1,3,.,.
N#CCC[C@@H]1CC[C@]2(CCCN(S(=O)(=O)C3CCCCC3)C2)O1,0,.,1,-1,0,.,.
Fc1cccc(Cc2c(C3CCCCC3)nc3c4ccccc4ccn23)c1,3,.,10,1,8.6*,0,5
CC(=O)c1ccc2c3c(cccc13)C(=O)N(CCc1ccccc1)C2=O,1,0,8,3.0*,8.4*,1,9.7*
O=C(N/N=C/c1ccc(O)c(Br)c1)c1cc2c(ccc3ccccc32)o1,1,0,-4,-1,2,.,.
c1ccc(-c2csc(Nc3ccccn3)n2)cc1,2,3,18*,2.7*,14*,2,17*

# High-throughput results as filed in PubChem BioAssay.
